Results reported in PubChem BioAssay (NCI).
Compounds without any hit were thinned out: in the full panel of roughly 79,000, 15% have a hit. Unmarked numbers belong to inactive results. The source made the active and inactive calls. No stated cut-off is given here; in the data, active means growth inhibition above about 70%; inactive means the rest.

What was measured:
[1] = NCI Yeast Anticancer Drug Screen. Data for the rad50 strain (AID 155);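 further: 0% = growth of vehicle-only cultures of the same strain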; conditions: S. cerevisiae rad50 strain growth inhibition, hits give high values
Outline: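 DNA repair mutant yeast, compound exposure, growth read-out; inhibition is taken relative to vehicle.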

[2] = NCI Yeast Anticancer Drug Screen. Data for the mec2-1 strain (AID 157); conditions: S. cerevisiae mec2-1 strain, hits give high values
Outline: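 Growth inhibition is read against vehicle-treated controls after compound exposure of the mec2-1 yeast strain, which is defective in DNA damage repair or cell cycle control.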

[3] = NCI Yeast Anticancer Drug Screen. Data for the sgs1 mgt1 strain (AID 161);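 further: 0% = growth of cultures given vehicle only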; conditions: S. cerevisiae sgs1 mgt1 strain, hits give high values
Outline: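 Compounds are added to genetically altered yeast, and growth is compared with cultures given vehicle alone to give percent inhibition.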

[4] = NCI Yeast Anticancer Drug Screen. Data for the cln2 rad14 strain (AID 165);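 further: 0% = growth equal to vehicle treated cultures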; conditions: S. cerevisiae cln2 rad14 strain, hits give high values
Outline: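 Growth inhibition, relative to vehicle-treated controls, is the read-out. The test organism is a yeast strain with defined genetic alterations, cln2 rad14.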

[5] = NCI Yeast Anticancer Drug Screen. Data for the bub3 strain (AID 167); conditions: S. cerevisiae bub3 mutant strain, hits give high values
Outline: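 In this screen, a yeast mutant lacking normal mitotic checkpoint function is challenged with compound. Relative growth versus vehicle gives the inhibition value.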

[6] = NCI Yeast Anticancer Drug Screen. Data for the mlh1 rad18 strain (AID 175); conditions: S. cerevisiae mlh1 rad18 strain growth inhibition, hits give high values
Outline: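 Cells of a genetically altered yeast strain, deficient in DNA damage repair, were treated with compound. Their growth was then compared with that of vehicle-treated cultures to give inhibition.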

[7] = at 5.0 µM (retest, dose inferred, filed as 0.5)
[8] = at 50.0 µM (retest, dose inferred, filed as 5.0)

Structure (SMILES)	growth inhibition [1, 7]	growth inhibition [1, 8]	growth inhibition ([1]; at 50.0 µM)	growth inhibition [2, 7]	growth inhibition [2, 8]	growth inhibition ([2]; at 50.0 µM)	growth inhibition [3, 7]	growth inhibition [3, 8]	growth inhibition ([3]; at 50.0 µM)	growth inhibition [4, 7]	growth inhibition [4, 8]	growth inhibition ([4]; at 50.0 µM)	growth inhibition [5, 7]	growth inhibition [5, 8]	growth inhibition ([5]; at 50.0 µM)	growth inhibition [6, 7]	growth inhibition [6, 8]	growth inhibition ([6]; at 50.0 µM)
O=C(Nc1cccc(C(F)(F)F)c1)Oc1ccc(Cl)c2cccnc12	77% (active)	98% (active)	89.8% (active)	66%	99% (active)	91.8% (active)	98% (active)	99% (active)	92.8% (active)	90% (active)	98% (active)	88.9% (active)	94% (active)	99% (active)	91.7% (active)	71% (active)	99% (active)	91.7% (active)
Cc1cc(C)c(C#N)c(Sc2nc(C)c([N+](=O)[O-])c(C)c2C#N)n1	56%	54%	66.7%	37%	44%	29.7%	49%	54%	84.5% (active)	41%	51%	42.3%	51%	61%	15%	57%	55%	54.6%
CC(C)(C)c1ccc(O)c(Br)c1	0%	-4%	90.9% (active)	-38%	5%	79.8% (active)	0%	2%	83.8% (active)	1%	-4%	35.5%	31%	-4%	42.6%	1%	8%	86.8% (active)
Cc1nc(Sc2nc3ccc([N+](=O)[O-])cc3s2)sc1C	-8%	86% (active)	88.2% (active)	-12%	90% (active)	86.5% (active)	-2%	92% (active)	84.1% (active)	-9%	85% (active)	46%	-12%	88% (active)	57.3%	-13%	90% (active)	93.6% (active)
COC(=O)[C@]1(C)CCC[C@@]2(C)[C@@H]3C[C@@H]4[C@H]5C[C@@]3(CC[C@@H]21)C[C@@]45C	31%	99% (active)	92.2% (active)	28%	99% (active)	93.5% (active)	34%	99% (active)	93.7% (active)	31%	99% (active)	92.3% (active)	32%	100% (active)	92.2% (active)	37%	99% (active)	86.8% (active)
CCC1C[N+]2=C(c3cc(OC)c(OC)cc3CC2)c2c1cc1n2CCc2cc(OC)c(OC)cc2-1 (centres undefined)	99% (active)	99% (active)	93% (active)	100% (active)	99% (active)	94.8% (active)	99% (active)	99% (active)	94.5% (active)	96% (active)	99% (active)	92.8% (active)	99% (active)	99% (active)	93.5% (active)	97% (active)	99% (active)	93.6% (active)
CCCCCCCCCCCCCCCCCC1=NCCCN1CCO	7%	6%	96.8% (active)	5%	5%	87.5% (active)	14%	8%	40%	9%	5%	-41.6%	4%	7%	61.1%	23%	7%	83% (active)
CCOC(=O)COc1cc(-c2ccccc2F)nc2cc3c(cc12)OCO3	9%	24%	14.7%	4%	6%	15.1%	-16%	-9%	47.2%	8%	15%	23.6%	-29%	36%	65.8%	12%	26%	17.6%
Clc1ccc(Cc2nc3ccccc3s2)cc1	-5%	99% (active)	99.2% (active)	33%	99% (active)	99.5% (active)	47%	99% (active)	99.5% (active)	16%	99% (active)	97.3% (active)	38%	99% (active)	99% (active)	29%	99% (active)	99.3% (active)
COC1CC(C)C(OC)c2cc(O)cc(c2O)NC(=O)/C(C)=C/C=C\C(C)C(OC(N)=O)/C(C)=C\C(C)C1OC (centres undefined)	94% (active)	97% (active)	91.2% (active)	95% (active)	97% (active)	92.5% (active)	97% (active)	98% (active)	91.3% (active)	88% (active)	95% (active)	89.8% (active)	97% (active)	98% (active)	90.7% (active)	96% (active)	97% (active)	90% (active)
Cc1ccc(Nc2ccc(O)c3c2C(=O)c2c(O)ccc(Nc4ccc(C)cc4)c2C3=O)cc1	5%	4%	10.3%	1%	-1%	7.15%	12%	14%	12.8%	0%	-1%	72.5% (active)	-2%	-5%	-3.8%	-2%	-65%	17.4%
CCCCCCN(CCCCCC)CCCNc1nccc2ccccc12	4%	62%	78.5% (active)	-4%	14%	36.5%	2%	88% (active)	56.9%	-4%	13%	56.5%	5%	72% (active)	84% (active)	10%	64%	77% (active)
CN(C)c1ccc2cc3c(cc2c1)Oc1ccccc1N3.[Cl][Zn][Cl]	36%	90% (active)	84.2% (active)	38%	95% (active)	85% (active)	37%	94% (active)	87.8% (active)	29%	94% (active)	83.9% (active)	48%	95% (active)	83.8% (active)	42%	91% (active)	83.3% (active)
